Only some compounds are listed: those with a hit (about 2.9% of all), similar ones and a draw of the others.
SNCA expr inhib: reduces expression of the alpha-synuclein gene; HEK-293 SNCA-luciferase knock-in, luminescence, 24 h; actives 0.17% (n = 140,000); Potency, µM (titrated, usually from 57.2 µM), hits mostly inhibitors; note: nearly all actives have a fitted effect of over 45% in size
SNCA viab count: cell viability loss counter-screen; HEK-293-SNCA-luc viability, GF-AFC fluorescence, 24 h; AID 1671193; Potency, µM (top dose mostly 57.1 µM), actives largely listed as cytotoxic; actives 0.12% (n = 150,000); note: nearly all actives have a fitted effect of over 30% in size
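Cytotoxicity counterscreen: after 24 h compound treatment of genome-edited SNCA-luciferase HEK-293 cells, live-cell protease substrate GF-AFC read by fluorescence after 30 min; activity scaled between DMSO (0%) and medium-only (-100%), curves Hill-fitted.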
KDM5B inhibitor: KDM5B demethylase inhibition | Q9UGL1 | KDM5B demethylase, FDH-coupled NADH fluorescence (FDH is formaldehyde dehydrogenase) | actives 2.6% (n = 220,000) | Potency, µM (doses to about 57.7 µM), hits mostly inhibitors; note: nearly all actives have a fitted effect of over 70% in size
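Coupled FDH/NAD⁺ fluorescence readout. KDM5BΔAP 200 nM final; compound titration, 10 min RT preincubation; substrate mix 12.5 µM H3K4me3, 25 µM 2-OG, 50 µM Fe(II), 100 µM ascorbate, 0.25 mM NAD⁺, 0.25 U/mL FDH; ΔRFU over 30 min.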
IP6K1 inhibitor: inhibitors of human IP6K1; Q92551; IP6K1 kinase, ADP-Glo luminescence, 2 h; hits give low values; activity change, % (series mostly up to about 58 µM); actives 0.81% (n = 140,000); AID 1645851; in the data active = activity change below about -25%
Target sequence (Q92551 whole entry, looked up): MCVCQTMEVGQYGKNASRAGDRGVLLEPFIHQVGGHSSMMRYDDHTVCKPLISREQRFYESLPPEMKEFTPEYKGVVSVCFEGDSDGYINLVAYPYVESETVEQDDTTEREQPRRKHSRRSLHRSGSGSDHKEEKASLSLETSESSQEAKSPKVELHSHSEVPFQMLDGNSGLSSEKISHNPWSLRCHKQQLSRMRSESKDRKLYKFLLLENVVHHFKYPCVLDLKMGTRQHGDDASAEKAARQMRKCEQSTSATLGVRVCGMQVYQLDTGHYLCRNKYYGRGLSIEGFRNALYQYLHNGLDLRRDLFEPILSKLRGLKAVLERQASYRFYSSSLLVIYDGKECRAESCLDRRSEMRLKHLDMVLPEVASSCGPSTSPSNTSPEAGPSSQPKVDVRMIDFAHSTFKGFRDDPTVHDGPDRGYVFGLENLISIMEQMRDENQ
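ADP-Glo luminescence measures ADP made by human IP6K1 during a 2 h RT reaction with ATP/IP6 (mix at 1.3 mM/130 uM); top library doses 57.5 and 19.1 uM final.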
IP6K1 inh cnf: human IP6K1 inhibition, confirmatory; recombinant IP6K1 kinase, ADP-Glo luminescence, 2 h; AID 1645852; actives 13% (n = 1,200); Potency, µM (doses to about 49 µM), actives largely listed as inhibitors; shares compounds with IP6K1 inhibitor; note: nearly all actives have a fitted effect of over 65% in size
Numbers stand for hits; – = inactive; ? = inconclusive; · = no result given; ! = not confirmed by another sample; [ ] = dose if it differs, or a comment. Unless noted, calls come from the whole dose curve; as a rule, active = well fitted curve in the direction sought with a large enough effect; inconclusive = small, poorly fitted or top-dose-only effect, or another doubt; inactive = no such curve, though single readings can be large; an effect the other way counts as inactive or inconclusive.

SMILES | SNCA expr inhib | SNCA viab count | KDM5B inhibitor | IP6K1 inhibitor | IP6K1 inh cnf
Cc1nn(-c2ccccc2[N+](=O)[O-])c(C)c1[C@@H]1C=C[C@@H](NCc2ccco2)C1 | – | ? | ? | – | ·
O=C(c1ccccc1)c1ccc2n1CCC2C(=O)Nc1cccc(F)c1 (centres undefined) | · | · | – | · | ·
CC(=O)N1CCC(N2CC[C@H](c3nc4ccc(C#N)cc4[nH]3)C2)CC1 | – | – | ? | – | ·
CCN(C(=O)C(NS(=O)(=O)c1cccc2nsnc12)c1ccccc1)c1ccccc1 (centres undefined) | – | – | – | -27.6 | –
Cc1ccc(S(=O)(=O)c2cnc(SCC(=O)Nc3ccc4c(c3)OCCO4)[nH]c2=O)cc1 | – | – | – | -30 | ?
O=C(NCc1cccc(Cl)c1)c1ccc(Cn2ccn3nc4c(c3c2=O)CCCC4)cc1 | – | – | ? | – | ·
CCc1nc(-c2c3n(c(=O)n(Cc4ccccc4F)c2=O)CCCC3)no1 | – | – | – | – | ·
COCc1cc(C)nc2sc3c(c12)NC(c1ccccc1C(=O)O)N(c1ccc(OC)cc1)C3=O (centres undefined) | – | – | ? | -30.7 | –
Cc1ccc(Cn2c(Cc3ccccc3)nc3ccccc32)cc1 | – | – | – | -27 | –
COc1ccc(-c2nnc3ccc(NC(C)C)nn23)nc1 | – | – | ? | – | ·
CCCc1noc(-c2cccn3c(CNC(=O)CC4CCCCC4)nnc23)n1 | – | – | ? | – | ·
O=C(C1CCCCN1Cc1ccc(-c2cccs2)cc1)N1CCCC1 (centres undefined) | ? | –[12.5 µM] | · | – | ·
Cc1cc(CS(=O)(=O)c2ccccc2)cc(OCc2ccc(CN3CCC[C@@H]3CO)cc2)c1 | · | – | · | -41.1 | –
Cc1ccc(-c2nnc3ccc(Nc4cccc(N(C)C)c4)nn23)nc1 | – | – | ? | -25 | –
Cc1ccc(NC(=O)C(=O)NCC(c2ccc3c(c2)OCO3)N2CCN(C)CC2)cc1C (centres undefined) | ? | – | – | -26.8 | –
Fc1ccccc1CNCc1ccc(-c2ccnc3[nH]ccc23)cc1 | · | – | · | -42 | ?
CCN(CC)C(=O)[C@@H]1CCC[C@@H](NCc2cnn(C)c2)CN(C)C(=O)C1 | – | – | – | – | ·
Cc1ccccc1[C@@H]1CN(C(=O)CCC(=O)NC2CCCC2)C[C@H]1C(=O)O | – | – | – | -35.4 | –
Cn1nccc1C(=O)N1CCCC(c2nn[nH]n2)C1 (centres undefined) | – | – | ? | – | ·
Cc1ccc2c(c1)C(=O)C(=O)N2Cc1ccc(OC(C)C)cc1 | ? | ? | – | -38 | –
Cc1cn2nc(C(=O)NC(C)CCc3ccccc3)cc2c(N2CCCC2)n1 (centres undefined) | – | – | – | – | ·
c1ccc(-c2cc3c(Oc4cccc5ccccc45)ncnc3s2)cc1 | · | · | – | · | ·
CC(C)Oc1ccccc1CN1CCC2(CC1)CN(c1ncccn1)CC2CO (centres undefined) | – | – | ? | – | ·
Cn1cc(-c2cnc3[nH]cc(CC(=O)Nc4ccccc4Cl)c3c2)cn1 | – | – | 32µM | -26 | ?
CCNS(=O)(=O)c1cc(C(=O)NC(C)C)ccc1OC | · | · | – | · | ·
SMILES | SNCA expr inhib | SNCA viab count | KDM5B inhibitor | IP6K1 inhibitor | IP6K1 inh cnf
CC(=O)c1ccc(NC(=O)CSc2nnc(N)s2)cc1 | – | – | – | -31 | –
CCCCn1c(Cn2ccnc2C)nc2cc(NC(=O)c3ccc(OC)cc3)ccc21 | · | · | – | · | ·
NS(=O)(=O)c1ccc(Nc2nc(OCC3CCCCC3)c3[nH]cnc3n2)cc1 | – | ? | · | -47 | 4.1µM
COC[C@@H]1CN(S(=O)(=O)c2ccccc2F)C[C@H]1c1nc(C)no1 | – | – | – | – | ·
c1ccc(-c2noc(-c3cncnc3NCC3CCCO3)n2)cc1 (centres undefined) | – | – | ? | – | ·
COc1cncc(Nc2cnc3ccc(-c4ccccc4)nn23)c1 | – | – | ? | -35.7 | ?
COc1cc2ncnc(Nc3cccc(I)c3)c2cc1OC | · | – | · | -33 | 12µM
CC(C)[C@H](CO)Nc1nc(Nc2ccc(C(=O)O)c(Cl)c2)c2ncn(C(C)C)c2n1 | ? | – | · | – | –
C/C(=N\NC(N)=S)c1ccc([N+](=O)[O-])cc1 | · | · | – | · | ·
OCC1CN(c2ncccn2)CC12CCN(Cc1cccnc1)CC2 (centres undefined) | – | – | ? | – | ·
Nc1cccc(-c2ccc(N3CCCCC3)nn2)c1 | 1.78µM | – | – | -26.6 | ?
COc1cc(NC(=O)N2CCC(NS(=O)(=O)c3ccc(Cl)cc3)CC2)cc(OC)c1 | · | · | – | · | ·
CCCN(CCC)CCCNC(=O)Cn1cnc2sc(C)c(S(=O)(=O)N3CCCCC3)c2c1=O | – | – | – | -27.4 | –
Cn1nc(-c2ccc(C(F)(F)F)cc2)nc2c(=O)n(C)c(=O)nc1-2 | · | ? | · | -41 | ?
Cc1oc2ccc(O)c(CN(C)Cc3ccccc3)c2c1C(=O)Nc1ccccc1 | – | – | – | -28 | –
Nc1ccc(O)c([N+](=O)[O-])c1 | – | – | · | -28.0 | 31.6µM
CCOCCCNC(=O)c1ccc2c(c1)NC(=O)C(CS(=O)(=O)Cc1ccc(F)cc1Cl)N2 (centres undefined) | – | – | ? | -42.8 | –
O=C1CCCCCN1C1CCN(Cc2ccccn2)CC1 | – | – | – | – | ·
Cc1ccc(/C=C/c2onc(C)c2S(=O)(=O)N2CCC(C(=O)N(CCC(C)C)Cc3ccco3)CC2)cc1 | – | – | – | -38 | –
COc1cccc(NC(=O)CSc2ncc(S(=O)(=O)c3ccc(C)c(C)c3)c(=O)[nH]2)c1 | ? | – | – | -29 | ?
O=C(NC1CCCCC1)[C@@H]1Cc2nc[nH]c2CN1Cc1ccc(C(F)(F)F)cc1 | – | – | – | – | ·
C[C@@H]1CN(c2cc(C3CC(O)C3)ncn2)C[C@H](C)O1 (some centres undefined) | – | – | – | -31 | –
COc1ccc(-c2[nH]ncc2CNC(=O)C2NCCc3[nH]cnc32)cc1 (centres undefined) | – | – | ? | – | ·
O=C1NC2(CCCN(C(=O)c3ccccn3)C2)Oc2ccccc21 (centres undefined) | – | – | – | – | ·
CC(C)(C)OC(=O)NC(C)(C)C(=O)NOCc1ccccc1 | · | · | – | · | ·
O=C(NCCc1ccc(Cl)cc1)c1cn2cc(-c3ccc(C(F)(F)F)cc3)sc2n1 | – | – | · | – | ·
CCCCNC(=O)CSc1nc2ccccc2nc1Cc1ccc(C)cc1 | – | – | – | – | ·
O=C1CCC2(CCCO2)CCN1Cc1cccc(F)c1F (centres undefined) | – | – | – | -31 | –
Cc1ccc(CSc2oc(-c3ccco3)nc2S(=O)(=O)c2ccc(Br)cc2)cc1 | – | ? | ? | -32.1 | –
CN1CCN(S(=O)(=O)c2ccc(N(C)CCOc3ccc(Cl)cc3)nc2)CC1 | · | · | – | · | ·

Screens deposited in PubChem BioAssay by National Center for Advancing Translational Sciences (NCATS).
